Molecules are shown by their SMILES. A number with no mark means an inactive call. For some assays here: Entries with a potency or affinity are not part of this list. Calls of active or inactive are those of the source. Unless noted, the rule behind the calls is not given here.

Experiment [1] in a line: antimalarial activity against Dd2 strain (AID 2302;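 active = growth inhibition above 50% at the single 2 µM test dose, taken to imply half-maximal potency below 2 µM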;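 note: 0% = DMSO untreated growth and 100% = chloroquine plus artemisinin killed control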). As to conditions: P. falciparum Dd2 in RBCs, LDH growth readout, 72 h; at 2 µM; hits give high values.
Experiment [2] is described as follows: HepG2 cytotoxicity, primary screen, cytotoxicity control for P. falciparum antimalarial project, cell-based, ATP luminescence (AID 2303;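 active = inhibition above 50%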;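 note: 0% = DMSO wells and 100% = digitonin-killed cells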). As to conditions: HepG2 viability, 24-48 h, at 10 µM, hits give high values.
In experiment [3] the target is L-lactate dehydrogenase (Plasmodium falciparum (isolate CDC / Honduras)) (UniProt Q27743). Kind of experiment: PfLDH activity inhibition – cell lysate, 3D7 strain, counter-screen for P. falciparum growth inhibition project (AID 2304).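 Note: 0% = vehicle and 100% = reference inhibitor.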 As to conditions: P. falciparum 3D7 crude extract, LDH APAD/NBT absorbance; at 2 µM; hits give high values.
Chain of L-lactate dehydrogenase (Plasmodium falciparum (isolate CDC / Honduras)) (Q27743 whole entry, looked up): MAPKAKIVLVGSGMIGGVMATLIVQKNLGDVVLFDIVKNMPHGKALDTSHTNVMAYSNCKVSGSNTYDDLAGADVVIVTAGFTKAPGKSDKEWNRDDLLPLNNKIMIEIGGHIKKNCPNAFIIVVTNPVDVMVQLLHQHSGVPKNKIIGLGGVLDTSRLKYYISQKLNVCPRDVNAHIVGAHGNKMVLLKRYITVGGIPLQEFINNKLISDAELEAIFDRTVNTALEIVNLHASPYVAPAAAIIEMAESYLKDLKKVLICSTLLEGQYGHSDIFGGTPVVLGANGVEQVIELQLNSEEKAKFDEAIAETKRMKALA
Experiment [4] can be described thus: inhibition of 3D7 malaria parasite growth – strain 3D7 (AID 2306).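 Note: 0% = DMSO wells and 100% = chloroquine plus artemisinin control wells.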 As to conditions: P. falciparum 3D7 erythrocytic growth, LDH absorbance, 72 h; at 2 µM; hits give high values.
Experiment [5] deals with Calcium-dependent protein kinase 1 (Plasmodium falciparum (isolate 3D7)) (UniProt P62344). The experiment in a line: PfCDPK1 kinase inhibitors, biochemical, TCAMS library (AID 1159585; cut-off not given, nearly all actives have IC50 up to about 0.98 µM;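 note: inhibitors leave more ATP so luminescence rises with inhibition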). As to conditions: recombinant PfCDPK1, Kinase-Glo ATP depletion luminescence.
Chain of Calcium-dependent protein kinase 1 (Plasmodium falciparum (isolate 3D7)) (P62344 whole entry, looked up): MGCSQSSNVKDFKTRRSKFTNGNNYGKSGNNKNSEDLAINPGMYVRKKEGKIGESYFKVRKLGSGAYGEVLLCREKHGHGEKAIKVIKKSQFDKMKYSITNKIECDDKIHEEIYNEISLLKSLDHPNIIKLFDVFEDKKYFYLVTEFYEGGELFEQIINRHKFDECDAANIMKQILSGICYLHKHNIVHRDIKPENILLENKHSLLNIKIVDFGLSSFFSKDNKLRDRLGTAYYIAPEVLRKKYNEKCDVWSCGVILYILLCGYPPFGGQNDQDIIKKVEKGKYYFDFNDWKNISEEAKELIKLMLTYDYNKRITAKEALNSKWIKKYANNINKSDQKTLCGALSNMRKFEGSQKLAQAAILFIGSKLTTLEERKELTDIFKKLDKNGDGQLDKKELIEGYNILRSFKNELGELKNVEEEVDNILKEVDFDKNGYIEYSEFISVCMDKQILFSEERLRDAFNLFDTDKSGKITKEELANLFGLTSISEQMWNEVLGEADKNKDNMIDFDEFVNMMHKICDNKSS
Experiment [6] concerns the target Plasmodium falciparum protein kinase 6 (PK6, PF3D7_1337100) (UniProt Q8IDW1). Kind of experiment: PfPK6 kinase inhibitors, biochemical, TCAMS library (AID 1159586). Conditions: recombinant PfPK6, Kinase-Glo ATP depletion luminescence. On the technique in general: Kinase-Glo reads ATP consumption through a luciferase reaction.
In experiment [7] the target is Protein kinase 7 (PK7), Plasmodium falciparum 3D7 (PF3D7_0213400) (UniProt Q7YTF7). The experiment in a line: inhibition of Plasmodium PK7 catalytic activity – biochemical, TCAMS antimalarial set, Kinase-Glo luminescence (AID 1159587). As to conditions: recombinant PfPK7, Kinase-Glo ATP depletion luminescence.
Chain of Protein kinase 7 (PK7), Plasmodium falciparum 3D7 (PF3D7_0213400) (Q7YTF7 1-343): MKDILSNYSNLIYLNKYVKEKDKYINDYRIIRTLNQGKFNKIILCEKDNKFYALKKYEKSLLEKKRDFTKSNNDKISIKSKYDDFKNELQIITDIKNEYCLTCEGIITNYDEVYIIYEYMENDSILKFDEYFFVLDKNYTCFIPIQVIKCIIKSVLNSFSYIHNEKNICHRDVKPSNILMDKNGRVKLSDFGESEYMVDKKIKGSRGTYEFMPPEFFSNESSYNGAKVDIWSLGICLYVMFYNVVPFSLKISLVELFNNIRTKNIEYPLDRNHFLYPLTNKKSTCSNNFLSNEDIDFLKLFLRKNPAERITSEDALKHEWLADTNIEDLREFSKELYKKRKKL
Experiment [8] addresses Calcium-dependent protein kinase 4 (Plasmodium falciparum (isolate 3D7)) (UniProt Q8IBS5). Kind of experiment: PfCDPK4 kinase inhibitors, biochemical, TCAMS library (AID 1159588; cut-off not given, nearly all actives have IC50 up to about 0.91 µM). Conditions: recombinant PfCDPK4, Kinase-Glo ATP depletion luminescence.

Chain of Calcium-dependent protein kinase 4 (Plasmodium falciparum (isolate 3D7)) (Q8IBS5 whole entry, looked up): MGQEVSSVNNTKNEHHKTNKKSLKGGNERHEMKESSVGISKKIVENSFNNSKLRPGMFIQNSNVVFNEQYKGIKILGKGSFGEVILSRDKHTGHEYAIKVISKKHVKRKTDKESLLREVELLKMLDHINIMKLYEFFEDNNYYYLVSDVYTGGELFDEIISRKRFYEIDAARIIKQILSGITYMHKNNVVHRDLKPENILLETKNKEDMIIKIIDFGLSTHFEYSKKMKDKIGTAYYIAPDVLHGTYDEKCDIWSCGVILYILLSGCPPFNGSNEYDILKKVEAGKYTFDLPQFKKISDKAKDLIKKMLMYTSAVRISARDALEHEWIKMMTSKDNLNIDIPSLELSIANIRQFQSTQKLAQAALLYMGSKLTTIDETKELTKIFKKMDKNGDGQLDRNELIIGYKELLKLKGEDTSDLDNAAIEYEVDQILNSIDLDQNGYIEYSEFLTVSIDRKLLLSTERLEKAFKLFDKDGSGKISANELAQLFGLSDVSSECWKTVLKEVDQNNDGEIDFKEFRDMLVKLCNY
Chain of Plasmodium falciparum protein kinase 6 (PK6, PF3D7_1337100) (Q8IDW1 1-305): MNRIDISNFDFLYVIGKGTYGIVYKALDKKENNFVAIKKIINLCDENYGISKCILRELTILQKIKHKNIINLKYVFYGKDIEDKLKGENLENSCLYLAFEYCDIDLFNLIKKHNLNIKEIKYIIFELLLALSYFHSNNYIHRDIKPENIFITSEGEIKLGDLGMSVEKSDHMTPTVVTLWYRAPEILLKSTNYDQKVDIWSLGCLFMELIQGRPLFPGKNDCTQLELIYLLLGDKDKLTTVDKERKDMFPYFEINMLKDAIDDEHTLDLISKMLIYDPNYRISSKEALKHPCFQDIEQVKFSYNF

The inhibition is the change of the read-out against control, counted positive when it falls. On to `O=C(NCCCN1CCC(N2CCCCC2)CC1)C1=Cc2cc(Br)ccc2OC1`, for which the values for the growth inhibition in experiment [1] and in experiment [4] were 19% and 100% (active), respectively. Further, the inhibition is 26% in experiment [2] and -1% in experiment [3]. Besides, the result in experiment [5], in experiment [6], in experiment [7] and in experiment [8] was inactive.
Consider `COc1ccc(-c2ccnc(-c3cccc(-c4ccccn4)n3)c2)cc1`, for which the growth inhibition is 84% (active) in experiment [1] and 97% (active) in experiment [4]. For the same compound, the inhibition in experiment [2] is 44%; in experiment [3], -1%. For the same compound, the result in experiment [5], in experiment [6], in experiment [7] and in experiment [8] was inactive.
Turning to `CNC(=O)NC1=NC(C)(C)N(OCCCOc2cc(Cl)c(Cl)cc2Cl)C(N)=N1`, the growth inhibition in experiment [1] is 2%; in experiment [4], 97% (active). For the same compound, the inhibition in experiment [2] is 7%; in experiment [3] it was -3%. Also, the outcome in experiment [5], in experiment [6], in experiment [7] and in experiment [8] was inactive.
Turning to `CCN(CC)CCOc1ccc(N(Cc2ccc(C(C)(C)C)cc2)C(=O)c2ccc(Cc3ccccc3)cc2)cc1OC`, the growth inhibition in experiment [1] was 73% (active); in experiment [4] it was 99% (active). In addition, the figures for the inhibition in experiment [2] and in experiment [3] were 5% and 0%, respectively. Moreover, the result in experiment [5], in experiment [6], in experiment [7] and in experiment [8] was inactive.
On to `COc1ccc(CC2(c3ccc(F)cc3)N=C(N)N(CCCc3cccnc3)C2=O)cc1` (stereo not drawn), for which the growth inhibition in experiment [1] is 97% (active); in experiment [4], 98% (active). The inhibition is 12% in experiment [2] and 0% in experiment [3]. Besides, the outcome in experiment [5], in experiment [6], in experiment [7] and in experiment [8] was inactive.
With `CC(C)N1CCN(C(=O)c2ccc(CNCCCN3CCN(c4cccc(Cl)c4Cl)CC3)s2)CC1`, the growth inhibition in experiment [1] is 44%; in experiment [4], 102% (active). Besides, the inhibition in experiment [2] was 51% (active); in experiment [3], -3%. For the same compound, the result in experiment [5], in experiment [6], in experiment [7] and in experiment [8] was inactive.
Consider `Cc1cccc(-c2nc3cc(NC(=O)c4ccc([N+](=O)[O-])o4)ccc3o2)c1`, for which the growth inhibition is 73% (active) in experiment [1] and 94% (active) in experiment [4]. Further, the inhibition was 8% in experiment [2] and 4% in experiment [3]. For the same compound, the result in experiment [5], in experiment [6], in experiment [7] and in experiment [8] was inactive.
In the case of `COc1ccc2[nH]cc(C3CCN(CCC4CCN(C(=O)/C=C/c5ccc(Cl)c(Cl)c5)CC4)CC3)c2c1`, the figures for the growth inhibition in experiment [1] and in experiment [4] were 56% (active) and 101% (active), respectively. Besides, the inhibition in experiment [2] is 52% (active); in experiment [3], 3%. For the same compound, the result in experiment [5], in experiment [6], in experiment [7] and in experiment [8] was inactive.
For `CN1CCC(c2c[nH]c3ccc(NC(=O)Nc4ccc(-c5ccncc5)cc4Cl)cc23)CC1`, the growth inhibition in experiment [1] is 7%; in experiment [4], 100% (active). For the same compound, the results for the inhibition in experiment [2] and in experiment [3] were 31% and 7%, respectively. Further, the result in experiment [5], in experiment [6], in experiment [7] and in experiment [8] was inactive.
Regarding `CCOC(=O)c1ccc(N(CCCN(CCCN(c2ccc(C(=O)OCC)cc2)S(=O)(=O)c2ccc(C)cc2)CCc2ccc(O)cc2)S(=O)(=O)c2ccc(C)cc2)cc1`, the growth inhibition in experiment [1] is 74% (active); in experiment [4] it was 96% (active). For the same compound, the inhibition in experiment [2] was -11%; in experiment [3], -1%. The outcome in experiment [5], in experiment [6], in experiment [7] and in experiment [8] was inactive.
With `CNC(=O)NC1CCN(Cc2c(-c3cccs3)nc3ccccc3c2C(=O)N[C@@H](C)C2CCCCC2)CC1`, the figures for the growth inhibition in experiment [1] and in experiment [4] were 97% (active) and 99% (active), respectively. For the same compound, the inhibition in experiment [2] was 5%; in experiment [3], 1%. For the same compound, the outcome in experiment [5], in experiment [6], in experiment [7] and in experiment [8] was inactive.
Regarding `Nc1nc(N)c2cc(CNc3ccc(Cl)c(Cl)c3)ccc2n1`, the growth inhibition in experiment [1] was 55% (active); in experiment [4], 93% (active). The inhibition in experiment [2] is 62% (active); in experiment [3], 5%. Further, the result in experiment [5], in experiment [6], in experiment [7] and in experiment [8] was inactive.
As for `NC(N)=Nc1nc(-c2cccc(NC(=O)NCC(c3ccccc3)c3ccccc3)c2)cs1`, the growth inhibition is 87% (active) in experiment [1] and 100% (active) in experiment [4]. Also, the results for the inhibition in experiment [2] and in experiment [3] were -3% and 1%, respectively. Also, the result in experiment [5], in experiment [6], in experiment [7] and in experiment [8] was inactive.
Consider `Clc1ccc(OCc2ccccc2)c(Cc2ccc(-c3nc4ccncc4[nH]3)o2)c1`, for which the growth inhibition in experiment [1] was 6%; in experiment [4], 99% (active). Besides, the inhibition in experiment [2] was 2%; in experiment [3] it was -2%. Also, the result in experiment [5], in experiment [6], in experiment [7] and in experiment [8] was inactive.
On to `CCCN(CCC)CCCNc1ccc(C(=O)Nc2ccc(C)c(F)c2)cc1[N+](=O)[O-]`, for which the growth inhibition was 94% (active) in experiment [1] and 100% (active) in experiment [4]. In addition, the values for the inhibition in experiment [2] and in experiment [3] were 33% and 3%, respectively. The result in experiment [5], in experiment [6], in experiment [7] and in experiment [8] was inactive.
Regarding `N#Cc1cncc(-c2nc3c(N4CCN(c5cnccn5)CC4)cccc3n2CCNCc2ccccc2)c1`, the growth inhibition in experiment [1] is 31%; in experiment [4] it was 99% (active). Moreover, the inhibition in experiment [2] is 0%; in experiment [3], 4%. Moreover, the result in experiment [5], in experiment [6], in experiment [7] and in experiment [8] was inactive.
